Experimental findings from PubChem BioAssay (NCATS) are described below.

Inconclusive results are not listed. Active and inactive are the calls of the source. Calls follow the shape of the dose curve; as a rule, active = well fitted cell-killing curve with a large enough effect; inconclusive = small, poorly fitted or top-dose-only effect, or effect the other way; inactive = no such curve, though single readings can be large or run the other way.
% is scaled to controls: 0 for no effect and ±100 for the full control effect; potency is read from the fitted curve at half-maximal effect.

The assay in a line: qHTS assay to identify small molecule inhibitors of chordoma cells - UCH-1 (AID 1259355). Also: nearly all actives have a fitted effect of over 55% in size. The conditions noted are these: UCH-1 chordoma viability, CellTiter-Glo, 48 h, combination, with auranofin plus four topoisomerase inhibitors; series mostly up to 46.1 µM; activity, negative = inhibition: at the top concentration. The text has this:
NIH Chemical Genomics Center [NCGC]
Chordoma is a rare and slow growing tumor that can occur anywhere along the spine, from the base of the skull to the tailbone. Current treatment options for chordoma is surgery and radiation therapy for those who are not candidates for surgery. But chordomas tend to return in the same location or surrounding areas of the original tumor after surgery and/or radiation. Chemotherapy can slow down the progression of the tumor. As chordoma is slow growing, the general cytotoxic agents that kill fast growing cells are ineffective, and some patients have been reported to respond to molecularly targeted drugs.
NCATS Pharmaceutical Collection (NPC) containing approximately 3000 clinically approved and investigational drugs were used to screen at 15 concentrations in a chordoma cell lines, UCH-1, to identify small molecule compounds that can inhibit chordoma cell growth.
NCGC Assay Protocol Summary:
Human chordoma cell line UCH-1 was dispensed at 800 per well in 4uL of culture medium into white solid bottom 1536-well plates (Corning Life Sciences, Corning, NY) using a Multidrop Combi (Thermo Scientific, Waltham, MA) dispenser. The assay plates were incubated at 37 C and 5% CO2 for an overnight, and then 23nL of compounds dissolved in DMSO and positive control were transferred using a Pintool station (Wako, San Diego, CA). Compound treatment was followed by the addition of 1uL of the combination compounds (1uM Auranofin, 500nM each of Camptothecin, Doxorubicin, Rubitecan, and Topotecan) and assay medium to each well of the assay plates using Flying Reagent Dispenser (FRD, Aurora Discovery, San Diego, CA). The assay plates were incubated at 37 C and 5% CO2 for 48hr. Then 5uL of CellTiter-Glo reagent (Promega Corporation, Madison, WI) was added to each well of the assay plates using FRD. After 30min incubation at room temperature, the luminescence signal was quantified using a ViewLux plate reader (PerkinElmer, Shelton, CT).
Take `CN(C)CCOC(=O)C(c1ccccc1)C1(O)CCCC1` (stereo not given): the “activity, negative = inhibition” value was -14.6% (inactive).

On to `FC1(F)C(F)(F)C(F)(F)C2(F)C(F)(F)C(F)(F)C(F)(F)C(F)(F)C2(F)C1(F)F` (stereo not given), for which the “activity, negative = inhibition” value is 1.1% (inactive).

`CC(C(=O)O)c1cccc(Oc2ccccc2)c1` (stereo not given): the “activity, negative = inhibition” value was -23.6% [at 20.6 µM] (inactive).

`Nc1ccc(S(=O)(=O)Nc2cnc3ccccc3n2)cc1`: the “activity, negative = inhibition” value is -28.6% (inactive).

As for `O=C(O)CCc1nc2ccccc2[nH]1`, the “activity, negative = inhibition” value is -4.35% (inactive).

As to `CCCCN1C[C@H](O)[C@@H](O)[C@H](O)[C@H]1CO`, the “activity, negative = inhibition” value is -9.48% (inactive).

`CCN1CCN(C(=O)N[C@@H](C(=O)N[C@@H]2C(=O)N3C(C(=O)O)=C(CSc4nnnn4C)CS[C@H]23)c2ccc(O)cc2)C(=O)C1=O`: the “activity, negative = inhibition” value was -6.35% (inactive).

As for `CC(=O)Nc1ncc([N+](=O)[O-])s1`, the “activity, negative = inhibition” value is 0.509% (inactive).

As to `Oc1ccc(Cl)cc1Cc1cc(Cl)ccc1O`, the “activity, negative = inhibition” value was -2.03% (inactive).

For `CC1(C)OC[C@@H]2O[C@@]3(C(=O)O)OC(C)(C)O[C@H]3[C@@H]2O1`, the “activity, negative = inhibition” value was -9.34% (inactive).

Consider `CCN(CC)CCOC(=O)C(Cc1cccc2ccccc12)CC1CCCO1` (stereo not given), for which the “activity, negative = inhibition” value was 9.88% [at 20.6 µM] (inactive).

As for `CCc1oc2ccccc2c1C(=O)c1cc(Br)c(O)c(Br)c1`, the “activity, negative = inhibition” value is -17.6% (inactive).

As to `CC(C)(Cc1c[nH]c2ccccc12)NCC(O)COc1ccccc1C#N` (stereo not given), the “activity, negative = inhibition” value is -21.5% (inactive).

As to `CC(C)CCCC(C)N` (stereo not given), the “activity, negative = inhibition” value was -2.04% (inactive).

For `CN(C)CCOC(c1ccc(Cl)cc1)c1ccccn1` (stereo not given), the “activity, negative = inhibition” value was -12.9% (inactive).

For `Cc1ccc(-c2ncc(Cl)cc2-c2ccc(S(C)(=O)=O)cc2)cn1`, the “activity, negative = inhibition” value was -22.8% (inactive).

As to `CCO[C@@H]1O[C@H](C(COCc2ccccc2)OCc2ccccc2)[C@H](OCc2ccccc2)[C@H]1O` (stereo not given in full), the “activity, negative = inhibition” value was 2.75% [at 20.6 µM] (inactive).

In the case of `CCN(CC)CCOC(=O)C1(c2ccccc2)CCCC1`, the “activity, negative = inhibition” value was -1.94% (inactive).

As for `C[N+]1(C)CCC(=C(c2ccccc2)c2ccccc2)CC1`, the “activity, negative = inhibition” value is -23.4% [at 20.6 µM] (inactive).

Turning to `CCOC(=O)c1c(N)sc2c1CCN(Cc1ccccc1)C2`, the “activity, negative = inhibition” value was 1.23% (inactive).

With `CCc1nn(CCCN2CCN(c3cccc(Cl)c3)CC2)c(=O)n1CCOc1ccccc1`, the “activity, negative = inhibition” value is -21.3% (inactive).

In the case of `N[C@H](C(=O)O)[C@@H](O)c1ccc(O)c(O)c1`, the “activity, negative = inhibition” value is 0.745% (inactive).

Consider `COP(=O)(OC)OC(c1ccc(Cl)cc1)P(=O)(OC)OC` (stereo not given), for which the “activity, negative = inhibition” value is 2.17% (inactive).

With `CCOc1ccccc1OCCN[C@H](C)Cc1ccc(OC)c(S(N)(=O)=O)c1`, the “activity, negative = inhibition” value is -3.34% (inactive).

Regarding `CCOC(=O)[C@H](CCc1ccccc1)N[C@@H](C)C(=O)N1[C@H](C(=O)O)C[C@@H]2CCC[C@@H]21`, the “activity, negative = inhibition” value was -10% (inactive).

Turning to `NC(N)=NN=C(/C=C/c1ccc([N+](=O)[O-])o1)/C=C/c1ccc([N+](=O)[O-])o1`, the Potency is 10 µM (active).

Consider `CN(CCCN1c2ccccc2CCc2ccccc21)CC(=O)c1ccc(Cl)cc1`, for which the “activity, negative = inhibition” value was -24.4% (inactive).

For the compound `O=[N+]([O-])c1ccc(/C=N\O)o1`, the “activity, negative = inhibition” value was -19.9% (inactive).

Regarding `CCCN(CCc1cccs1)[C@H]1CCc2c(O)cccc2C1`, the “activity, negative = inhibition” value is -14.8% (inactive).

As for `CCCCCCCCOc1ccc(C(=O)c2ccccc2)c(O)c1`, the “activity, negative = inhibition” value was -4.06% (inactive).

Turning to `Cc1cc(NS(=O)(=O)c2ccc(N)cc2)nc(C)n1`, the “activity, negative = inhibition” value was -21.3% (inactive).

Consider `NS(=O)(=O)c1ccc(Cl)c(S(N)(=O)=O)c1`, for which the “activity, negative = inhibition” value was -31.5% (inactive).

As for `Cc1ccc(O)c([C@H](CCN(C(C)C)C(C)C)c2ccccc2)c1`, the “activity, negative = inhibition” value is -26.7% (inactive).

As for `CN1CCN(c2cc3c(cc2F)c(=O)c(C(=O)O)cn3-c2ccc(F)cc2)CC1`, the “activity, negative = inhibition” value is -6.46% (inactive).

For `NCCNc1cccc2ccccc12`, the “activity, negative = inhibition” value was -18.7% (inactive).

Turning to `CCOCCn1c(N2CCCN(C)CC2)nc2ccccc21`, the “activity, negative = inhibition” value is -2.66% (inactive).

Take `CCCCN=C(N)N=C(N)N`: the “activity, negative = inhibition” value is -2.51% (inactive).

In the case of `CC(C)(C)NC[C@H](O)COc1cccc2c1CCCC2=O`, the “activity, negative = inhibition” value is 10.9% [at 20.6 µM] (inactive).

Turning to `CCc1ccc(C(=O)C(C)CN2CCCCC2)cc1` (stereo not given), the “activity, negative = inhibition” value is -19.4% (inactive).

`CC(=O)NCCCCCC(=O)O`: the “activity, negative = inhibition” value was 6.85% (inactive).
